# Source: PubChem BioAssay
# AmpC inh no detg = blocks E. coli AmpC beta-lactamase in detergent-free assay; P00811; AmpC nitrocefin hydrolysis, absorbance 480 nm, 0.0001% Triton; Potency, µM (top dose mostly 57.1 µM), without a hit: at the highest dose activity change, negative = inhibition, usual class: inhibitors; 330,000 tested, 0.52% active; AID 485341;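 note: plate controls were no compound for no effect and no enzyme for full effect; nearly all actives have a fitted effect of over 20% in size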
# Target sequence (P00811 whole entry, looked up): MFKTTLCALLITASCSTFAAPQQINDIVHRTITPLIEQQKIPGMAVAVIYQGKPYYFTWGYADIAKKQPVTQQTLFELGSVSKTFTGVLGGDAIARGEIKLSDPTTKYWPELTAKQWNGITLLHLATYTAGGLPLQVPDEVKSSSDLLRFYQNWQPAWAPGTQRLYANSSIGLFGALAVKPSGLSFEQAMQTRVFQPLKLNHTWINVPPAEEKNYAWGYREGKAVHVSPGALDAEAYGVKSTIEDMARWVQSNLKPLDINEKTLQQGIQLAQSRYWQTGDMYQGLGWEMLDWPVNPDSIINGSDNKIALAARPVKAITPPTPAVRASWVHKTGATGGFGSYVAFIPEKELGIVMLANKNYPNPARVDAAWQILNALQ
#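 AmpC (5.3 nM in the dispensed reagent) in 20 mM phosphate pH 7.0 with 0.01% (detergent screen) or 0.0001% Triton X-100 was preincubated with compounds for 15 min at room temperature. Nitrocefin was then added from an 800 uM solution, and hydrolysis was followed at 480 nm.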
# Sm TGR inh = inhibitors of Schistosoma mansoni thioredoxin glutathione reductase; Q962Y6; 360,000 tested, 3% active; Potency, µM (highest dose often 114 µM), for the others: top-dose activity change, negative = inhibition, usual class: inhibitors; AID 485364; purified TGR, DTNB reduction, TNB absorbance 405 nm; note: % is set by controls: 0 for no effect and ±100 for the full control effect; nearly all actives have a fitted effect of over 60% in size
#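 Kinetic colorimetric format: TGR-catalysed, NADPH-driven DTNB reduction monitored via TNB absorbance. Enzyme dispensed at 20 nM; compound exposure 15 min at room temperature before reaction start.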
# AmpC detergent = inhibitors of E. coli AmpC beta-lactamase with detergent; AmpC hydrolysis of nitrocefin, absorbance 480 nm, 0.01% Triton; Potency, µM (titrated, usually from 114 µM), inactives show at the top dose activity change, negative = inhibition, usual class: inhibitors; 370,000 tested, 0.041% active;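 note: 0% = no-compound wells and -100% = no-enzyme wells; nearly all actives have a fitted effect of over 25% in size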
#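 AmpC (5.3 nM in the dispensed reagent) in 20 mM phosphate pH 7.0 with 0.01% (detergent screen) or 0.0001% Triton X-100 was preincubated with compounds for 15 min at room temperature. Nitrocefin was then added from an 800 uM solution, and hydrolysis was followed at 480 nm.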
# Pf growth 48h = inhibits P. falciparum growth in the first generation, 48 h | AID 504832 | 310,000 tested, 5.9% active | P. falciparum luciferase growth in erythrocytes, 48 h | Potency, µM (doses to about 28.7 µM), for inactives: at the top dose activity change, negative = inhibition, usual class: inhibitors; note: % is set by controls: 0 for no effect and ±100 for the full control effect
#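 Parasite viability was followed by luminescence of a genomically integrated firefly luciferase. Cultures held 0.1% parasitemia at 2% hematocrit (final), incubated under 5% CO2 at 37 C.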
# Pf growth 96h = inhibits malaria parasite growth, 96 h; P. falciparum luciferase reporter growth, 96 h; Potency, µM (series often up to 28.7 µM), without a hit: top-dose activity change, negative = inhibition, most hits filed as inhibitors; 320,000 tested, 6.9% active; note: % is set by controls: 0 for no effect and ±100 for the full control effect
#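 96 h incubation, 37 C, 5% CO2, of luciferase-reporter P. falciparum-infected RBCs (2% hematocrit, 0.05% parasitemia final) with test compounds; endpoint luminescence.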
# SARS PLP yeast = inhibitors of SARS-CoV papain-like protease in yeast | S. cerevisiae expressing SARS-CoV PLpro, growth rescue | Potency, µM (highest dose often 32.9 µM), without a hit: top-dose activity, positive = growth rescue, actives largely listed as activators | 330,000 tested, 0.19% active | AID 485353; calls by dose curve; note: 0% is about no effect; nearly all actives have a fitted effect of over 55% in size
# * hit, by the source's call; u = inconclusive; x = no result given; ! = not confirmed by another sample; [ ] = another dose, or the depositor's remark. Most compounds without a hit are left out; they make up all but 12% or so of the library. Unless noted, calls come from the whole dose curve; as a rule, active = well fitted curve in the direction sought with a large enough effect; inconclusive = small, poorly fitted or top-dose-only effect, or another doubt; inactive = no such curve, though single readings can be large; an effect the other way counts as inactive or inconclusive. Potency is the fitted concentration of half-maximal effect.
SMILES,AmpC inh no detg,Sm TGR inh,AmpC detergent,Pf growth 48h,Pf growth 96h,SARS PLP yeast
COc1ccc(-c2cc(C(=O)Nc3c(C)nn(Cc4ccccc4C)c3C)no2)cc1,x,10%,4%,x,x,x
Cc1cc(NS(=O)(=O)c2ccc(NC(=O)COc3ccc(Cl)cc3)cc2)nc(C)n1,x,-9%,-7%,x,x,x
Cc1ccc(S(=O)(=O)Nc2nc3ccccc3nc2Nc2cccc(S(=O)(=O)N3CCCC3)c2)cc1,-47%,13%,-3%,u,u,0%
Cc1sc2ncnc(N3CCC(C(=O)Nc4ccc(C#N)c(Cl)c4)CC3)c2c1C,65%,-10%,-7%,u,12µM*,-1%
CCOC(=O)Cc1csc(NC(=O)CSc2nnc(C3CC3)n2C)n1,-15%,-4%,u,2%,13µM*,-17%
CN1C(=O)CC(c2cn(Cc3ccccc3)c3ccccc23)C1=O (configuration not stated),-7%,-9%,-5%,u,2.6µM*,-3%
O=C(CCC1CCCCC1=O)c1ccccc1 (configuration not stated),1%,7%,-15%,56%,u,2%
Cc1ccc(NC(=O)CSc2nnc3ccc4ccccc4n23)cc1,x,-4%,10%,x,x,x
O=S(=O)(Nc1ccc(F)cc1F)c1ccc(Br)s1,x,-6%,-5%,x,x,x
CCN(CC(=O)Nc1c(F)cccc1F)C(=O)c1cccc(-n2cnnn2)c1,-6%,-2%,u,-16%,32%,2%
O=c1oc2cc(O)ccc2cc1-c1nc(-c2ccc(Cl)c(Cl)c2)cs1,x,-2%,-6%,x,x,x
CN(c1ccccc1)S(=O)(=O)c1cccc(NC(=O)c2cccc(C#N)c2)c1,-38%,-2%,u,13µM*,u,-3%
COC(=O)[C@@H](NC(=O)NC1CCCc2ccccc21)C(C)C (some centres not stated),-11%,-2%,-2%,-19%,29%,-10%
O=C(O)CSc1nc2ccccc2c(=O)[nH]1,-7%,-4%,-13%,x,34%,4%
Cc1ccc(S(=O)(=O)NCC(=O)NCC(=O)OCC(=O)N2CC(=O)Nc3ccccc32)cc1C,-8%,0%,-4%,1%,20%,-1%
CCCCC(=O)N1CCN(c2nc3c(C)c(C)ccc3s2)CC1,x,7%,4%,x,x,x
Cc1ccc(N(C)C(=O)CC(C)S(=O)(=O)c2ccc3c(c2)NC(=O)CO3)cc1 (configuration not stated),2%,-13%,3%,19%,3.7µM*,0%
O=S(=O)(c1cccc(C(F)(F)F)c1)N1CCN(c2nnnn2-c2ccccc2)CC1,-19%,4%,-10%,-2%,8.3µM*,4%
O=C(N1CCOCC1)N1CCC(c2nc(-c3ccc(S(=O)(=O)N4CCOCC4)cc3)no2)CC1,-11%,-35%,-8%,2%,x,10%
CC1=NN(C(=O)CSCc2ccccc2)C(O)(c2ccc(Cl)cc2)C1 (configuration not stated),-4%,-5%,2%,-28%,12µM*,0%
COc1ccc(C)cc1NC(=O)NC1CCCc2ccccc21 (configuration not stated),-17%,9%,4%,12µM*,16%,1%
CCN1C(=O)/C(=C\c2nc3ccccc3c(=O)n2-c2ccccc2)c2ccccc21,-18%,1%,-11%,10µM*,-2%,7%
N#CCSc1nnc(COc2cccc3ccccc23)n1-c1ccccc1,43%,-27%,-17%,u,25%,-4%
COc1ccc(CCN(C)C(=O)COc2ccc(C(=O)c3ccccc3)cc2)cc1OC,51%,1%,-14%,u,u,0%
Cc1ccc(C)c(NC(=O)CSc2nc3nc(-c4cccs4)cc(C(F)(F)F)c3c(=O)[nH]2)c1,3.5µM*,1%,-1%,-9%,3%,2%
SMILES,AmpC inh no detg,Sm TGR inh,AmpC detergent,Pf growth 48h,Pf growth 96h,SARS PLP yeast
Oc1ccc(N=Nc2ccc3c(c2)OCCO3)c(O)c1,-37%,3%,10%,130%,152%,-1%
O=C1CN(/N=C/c2ccc([N+](=O)[O-])o2)C(=O)N1,-20%,u,-8%,13µM*,4.1µM*,10%
CC1CCCCC1NC(=O)CCCn1c(=S)[nH]c2ccccc2c1=O (configuration not stated),-22%,1%,-14%,u,15µM*,-7%
Cc1ccc(S(=O)(=O)N2CCC(C(=O)N3CCCC3C(=O)N[C@@H](CC(C)C)C(=O)NCC(N)=O)CC2)cc1 (some centres not stated),4%,3%,-15%,u,6.6µM*,-2%
COc1ccc(-c2c(C(C)=O)c(C)n(C)c2C)cc1,-11%,-8%,u,25%,12µM*,5%
CCOc1ccccc1C1C(C#N)=C(N)N(N(C)C)C2=C1C(=O)CCC2 (configuration not stated),-3%,10%,-1%,-30%,u,2%
O=C(CSc1nc2ccccc2c(=O)n1-c1ccccc1)N1CCC1,-2%,1%,-15%,u,u,-1%
COc1cc(/C=C2\SC(=Nc3ccc(F)cc3)N(c3ccc(F)cc3)C2=O)ccc1OCC(=O)O,1%,-10%,5%,u,8%,1%
O=C(Nc1ccccc1)/C(=C\c1cccs1)NC(=O)c1ccccc1,-17%,-5%,-14%,20%,1.5µM*,-5%
O=C(Nc1ccc(Br)cn1)c1cccc2c1-c1ccccc1C2=O,-29%,1%,u,-4%,2%,-7%
Cc1ccc(C(c2sc3ncnn3c2O)N2CCCCC2)cc1 (configuration not stated),9%,5%,u,u,u,-4%
CCCC(C)c1nc(C(N)=O)c2[nH]c(=O)n(-c3ccc(OC)c(OC)c3)c2n1 (configuration not stated),6%,-4%,-9%,-1%,-18%,26%
Cn1c2ccccc2c2c(C(=O)N3CCN(c4cccc(Cl)c4)CC3)cn(C3CCCCC3)c(=O)c21,x,1%,13%,x,x,x
COc1ccc2[nH]c(=O)c(CN(C3CCCCC3)C(c3nnnn3Cc3ccco3)C(C)C)cc2c1 (configuration not stated),-33%,13µM*,-8%,13µM*,42%,-2%
CN(c1ccc(Cl)cc1)S(=O)(=O)c1nnc(NC(=O)c2ccco2)s1,-30%,20µM*!,3%,-13%,35%,-3%
